Assay outcomes from PubChem BioAssay.
ASK1 inh: ASK1 kinase inhibitors, primary screen, biochemical, AlphaScreen | AlphaScreen MKK6 phosphorylation by ASK1, luminescence | inhibition, % at 7.44 µM | 22,000 tested, 0.99% active; in the data active means inhibition above about 35%;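 further: 0% = median of compound wells and 100% = no enzyme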
ULK1 inh: ULK1 kinase inhibitors, primary screen, biochemical, AlphaScreen | 30,000 tested, 1.9% active | inhibition, % at 5.96 µM | AID 1259251, 2017 | AlphaScreen Atg13 phosphorylation by ULK1, luminescence; in the data active means inhibition above about 43%;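 further: 0% = median of compound wells and 100% = no enzyme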
Target sequence (O75385 whole entry, looked up): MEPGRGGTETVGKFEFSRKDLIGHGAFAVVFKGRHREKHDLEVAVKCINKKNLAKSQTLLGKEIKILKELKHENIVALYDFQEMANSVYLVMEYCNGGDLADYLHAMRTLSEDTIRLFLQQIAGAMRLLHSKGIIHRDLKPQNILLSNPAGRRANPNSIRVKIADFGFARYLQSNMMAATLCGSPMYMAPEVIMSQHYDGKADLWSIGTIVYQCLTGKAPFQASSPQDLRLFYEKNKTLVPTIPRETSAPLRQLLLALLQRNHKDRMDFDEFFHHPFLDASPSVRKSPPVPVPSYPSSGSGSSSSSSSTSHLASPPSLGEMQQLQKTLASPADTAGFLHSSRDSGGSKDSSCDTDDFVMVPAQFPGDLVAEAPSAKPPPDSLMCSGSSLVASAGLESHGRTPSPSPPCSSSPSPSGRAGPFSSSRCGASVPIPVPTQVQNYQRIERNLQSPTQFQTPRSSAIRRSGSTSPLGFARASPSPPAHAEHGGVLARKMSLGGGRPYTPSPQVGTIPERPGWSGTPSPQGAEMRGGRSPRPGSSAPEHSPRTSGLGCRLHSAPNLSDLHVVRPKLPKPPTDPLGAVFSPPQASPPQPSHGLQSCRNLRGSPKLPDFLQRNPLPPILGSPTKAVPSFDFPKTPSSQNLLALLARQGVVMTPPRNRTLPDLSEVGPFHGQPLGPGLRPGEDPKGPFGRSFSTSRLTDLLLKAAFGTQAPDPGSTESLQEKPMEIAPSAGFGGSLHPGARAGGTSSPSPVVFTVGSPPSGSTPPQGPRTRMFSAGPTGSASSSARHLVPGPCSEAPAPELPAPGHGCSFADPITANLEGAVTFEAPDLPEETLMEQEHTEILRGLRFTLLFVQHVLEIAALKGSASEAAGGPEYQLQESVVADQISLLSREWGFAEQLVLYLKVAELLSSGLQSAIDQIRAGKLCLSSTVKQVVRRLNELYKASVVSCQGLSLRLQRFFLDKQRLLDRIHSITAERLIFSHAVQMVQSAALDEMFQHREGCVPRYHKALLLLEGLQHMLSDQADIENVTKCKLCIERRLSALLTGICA
Active calls of the source: *; / = no result given; ! = not confirmed by another sample. This is a sample that favours compounds with a hit; in the whole collection about 2.5% have one here.

SMILES	ASK1 inh	ULK1 inh
N#Cc1cc(-c2ccnc(Nc3ccc(-n4cnc(C(F)(F)F)n4)cc3)n2)ccc1N1CCC(O)CC1	6	1
O=C(Nc1ccc2[nH]ncc2c1)C1CCNCC1	-2	56*
CCN(CC)CCC(=O)N1c2ccccc2Sc2ccc(Cl)cc21	/	37
c1cc(N2CCOCC2)ccc1Nc1nc(NCCN2CCOCC2)nc2c1ncn2C1CCCCC1	-35	55*
COc1ccc(CCNc2nc(-c3c(C)noc3C)nc3c2ncn3C2CCCCC2)cc1	15	-3
Cc1ncn(-c2ccc(Nc3ncc4cccc(-c5ccccn5)c4n3)cc2)n1	-31	53*
O=C(Nc1ccc(N2CCOCC2)cc1)c1cccc(Nc2ccc(-n3ccnc3)cc2)n1	-3	50*
COc1cc(NC(=O)c2ccc3nc(Nc4nc5ccccc5n4C)sc3c2)cc(OC)c1OC	7	-1
Nc1cc(-c2ccc(C(=O)NC3CC3)cc2)nc(N)n1	8	5
Cc1cccc2nc3c(c(=O)n12)CN(C(=O)c1c(F)cccc1F)CC3	/	13
FC(F)(F)c1ccc(Cn2cnc3c(NCc4cccnc4)nc(Nc4ccc(C(F)(F)F)cc4)nc32)cc1	-5	-21
CCCNc1nc(Nc2ccncn2)nc2c1ncn2Cc1ccc(C(F)(F)F)cc1	6	-7
COc1cc(Nc2ncc(C)c(NCCCN3CCCC3=O)n2)cc(OC)c1OC	4	76*
O=C(NC1CC1)c1ccc(-c2cc(Nc3ccc(N4CCOCC4)cc3)ncn2)cc1	15	3
Cc1ccc(-c2cccc3cnc(NC4CCN(C(=O)N5CCCC5)C4)nc23)cn1 (stereo not given)	13	26
CCCNc1cc(Nc2ccc(-n3ccnc3)cc2)nc(N)n1	-10	-1
CCOC(=O)N1CCN(c2cc(-c3cccnc3)nc(-c3cccnc3)n2)CC1	/	-2
CN(C)CCOc1cc(-c2ccnc(N)n2)ccc1NC(=O)C1COc2ccc(F)cc2C1 (stereo not given)	10	0
C[N+](C)(C)CCOC(c1ccccc1)c1ccccc1	/	82*
O=C(Nc1ccc2[nH]ncc2c1)[C@H](O)c1ccccc1	-5	49*
CC(CNc1nccc(Nc2ccncn2)n1)c1cccs1 (stereo not given)	10	44*
CC(=O)c1ccc(Nc2nccc(-c3ccc(NS(C)(=O)=O)cc3)n2)cc1	-22	55*
Cc1ncn(-c2ccc(Nc3ncc4cccc(-c5ccn(C)n5)c4n3)cc2)n1	-74	89*
Cn1nccc1Nc1nc(NCCCN2CCCC2=O)c2[nH]cnc2n1	-6	-4
Nc1nc(NCCCN2CCCC2=O)cc(-c2ccc(C(=O)NC3CC3)cc2)n1	3	-8
SMILES	ASK1 inh	ULK1 inh
O=C1c2c(O)cccc2Cc2cccc(O)c21	/	60*!
O=C(O)c1cc(O)c2c(c1)[C@@H]([C@H]1c3cc(C(=O)O)cc(O)c3C(=O)c3c(O[C@H]4O[C@H](CO)[C@@H](O)[C@H](O)[C@H]4O)cccc31)c1cccc(O[C@H]3O[C@H](CO)[C@@H](O)[C@H](O)[C@H]3O)c1C2=O	/	67*
CS(=O)(=O)Nc1ccc(-c2ccnc(Nc3ccc(-n4cncn4)cc3)n2)cc1	7	67*
COc1nc(N/N=C/c2cccc3ccccc23)nc(N2CCOCC2)n1	/	-8
COc1cc(Nc2cc(C)nc(Nc3ccc(-n4ccnc4)cc3)n2)cc(OC)c1OC	8	-12
COc1cc(Nc2nc(-c3ccccc3)nc3c2ncn3CCN2CCCC2=O)cc(OC)c1OC	12	-30
COc1cc(NC(=O)C2COc3ccc(Cl)cc3C2)ccc1-c1cn[nH]c1 (stereo not given)	-4	-16
Cc1cc(NC2CC2)nc(N2CCC(N3CCOCC3)CC2)n1	-13	-1
CC[C@@H](C(=O)[C@@H](C)[C@@H](O)[C@H](C)CCc1ccc(C)c(O)c1C(=O)O)[C@H]1O[C@](CC)([C@H]2CC[C@](O)(CC)[C@H](C)O2)C[C@@H]1C	/	70*
CC(=O)Nc1ccc(Nc2nc(Nc3ccncn3)nc3c2ncn3-c2ccccc2)cc1	5	-49
O=C(Nc1ccc(-c2cn[nH]c2)cc1)C1COc2ccccc2O1 (stereo not given)	12	-2
c1cnc2ccc(Nc3nc(NC4CC4)c4[nH]cnc4n3)cc2c1	-39	64*
CN1CCN(C(=O)c2ccc(Nc3nccc(-c4ccccc4)n3)cc2)CC1	22	-1
NC(=O)c1ccccc1Nc1cc(NC(=O)Cc2ccc(F)cc2)ncc1C(F)(F)F	10	31
c1cc(-n2cnc3c(Nc4ccc(N5CCOCC5)cc4)nc(Nc4ccc(N5CCOCC5)cc4)nc32)cs1	20	20
CCOC(=O)N1CCN(c2cc(-c3ccccn3)nc(C)n2)CC1	/	-18
O=C(NC1CC1)c1ccc(-c2cc(C(=O)NC3CC3)ccn2)cc1	-20	4
CC[C@H](C)[C@H]1C(=O)Nc2cc(S(C)(=O)=O)ccc2N1C(=O)Cc1ccccc1Cl	/	-5
Cc1ncn(-c2ccc(Nc3ncc4cccc(-c5ncco5)c4n3)cc2)n1	-11	72*
O=C(NCc1ccccc1)c1cc(N2CCN(c3ccccn3)CC2)nc2ccccc12	-23	-8
Cc1ncn(-c2ccc(Nc3ncc4cccc(-c5nccs5)c4n3)cc2)n1	11	50*
FC(F)(F)c1ccc(Cn2cnc3c(NCCOc4ccccc4)nc(Nc4nccc5ccccc45)nc32)cc1	-14	4
c1ccc(OCCNc2nc(Nc3cccnc3)nc3nc[nH]c23)cc1	14	48*
Cc1cc2c(NC3CCCN(C(=O)C(O)c4ccc(Cl)cc4)C3)cccc2nn1 (stereo not given)	-18	52*
COc1cc(Nc2cc(Nc3cnccn3)ncn2)cc(OC)c1OC	11	8
SMILES	ASK1 inh	ULK1 inh
CC(C)n1cnc2c(NCCOc3ccccc3)nc(-c3ccc(N4CCN(C)CC4)cc3)nc21	21	3
COc1ccc(-c2nc(C)cc(Nc3ccc(N4CCOCC4)cc3)n2)cn1	27	1
CCCCCCCCCCCCOS(=O)(=O)O	/	19
CCNc1nc(Nc2ccc(N3CCOCC3)cc2)c2cc(OC)c(OC)cc2n1	43*	7
Cn1cccc(-c2ccc(Nc3nccc(-c4ccc5nc(C6CC6)[nH]c(=O)c5c4)n3)cc2)c1=O	-10	37
Cc1nn(C)c(C)c1-c1cc(NCCc2ccc(O)cc2)nc(N)n1	-2	-4
Cc1ncn(-c2ccc(Nc3nccc(-c4ccc(C#N)c(N5CCCC(O)C5)c4)n3)cc2)n1 (stereo not given)	12	3
O=C(Cc1cn(-c2ccc(Nc3ccc(N4CCOCC4)cc3)nn2)c2ccccc12)Nc1ccccc1	13	10
OCC1CCCN1c1nc(Nc2ccc3c(c2)OCO3)c2ncn(Cc3ccc(C(F)(F)F)cc3)c2n1 (stereo not given)	26	-7
c1ccc(-n2cnc3c(NCc4cccnc4)nc(Nc4cccnc4)nc32)cc1	-10	25
c1ccc(-c2ccnc(Nc3ccc(-c4ncn[nH]4)cc3)n2)cc1	-16	-10
COc1ccc(CC(=O)Nc2cc(Nc3ccccc3C(N)=O)c(C(F)(F)F)cn2)cc1	32	76*
CCN(CC)C(=O)C1CCCN(c2nc3c(Nc4ccc(N5CCOCC5)cc4)ncnc3n2C(C)C)C1 (stereo not given)	-17	-4
Cc1nc(C)n(-c2ccc(Nc3nccc(-c4cc(F)cc(-c5ccnn5C)c4)n3)cc2)n1	5	-1
CCN(CC)CCCC(C)Nc1c2ccc(Cl)cc2nc2ccc(OC)cc12 (stereo not given)	/	4
